Experimental data as given in the supplement of paper PMC10646978.
± gives the standard deviation.

Legend:
Conditions in all cases: modulator concentration 10 µM
[1] = system: RAW-Dual (murine macrophage reporter line); test: NF-kB reporter (SEAP) activity fold change vs agonist alone; higher = enhanced NF-kB activity
Method in brief: (§1)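 Compound reached 10 μM final in each well by pin transfer, onto RAW-Dual murine macrophage reporter cells seeded at 50 000 per well in 384-well plates. After 1 hour at 37 °C, the cells were stimulated overnight with a PRR agonist. SEAP in the supernatant was read with QUANTI-Blue at 620 nm absorbance for NF-κB, and Lucia luciferase was read with QUANTI-Luc luminescence for IRF. Each signal was turned into fold change against the mean agonist-only control on the same plate, and two replicate plates were averaged with propagated errors.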

[2] = system: RAW-Dual (murine macrophage reporter line); test: IRF reporter (Lucia luciferase) activity fold change vs agonist alone; higher = enhanced IRF activity
Method in brief: as §1

[3] = system: RAW-Dual (murine macrophage reporter line); test: viability score (confluency relative to resting cells, overnight) (fraction); higher = more viable, active = viable (0.7 or more)
Method in brief: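 Overnight exposure to 10 μM final compound was carried out on RAW-Dual macrophages in 384-well plates. IncuCyte software generated two confluency masks over all wells imaged with IncuCyte. The viability score gives confluency in relation to resting cells. A compound met the cutoff if each mask exceeded 70% of resting cells.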

[4] = agonist: CpG ODN 1826 0.5 ug/mL

Row | SMILES | NF-kB reporter [1, 4] | NF-kB reporter ([1]; agonist: LPS 0.1 ug/mL) | NF-kB reporter ([1]; agonist: MPLA […]) | IRF reporter ([2]; agonist: 3'3'-cGAMP 10 ug/mL) | IRF reporter ([2]; agonist: LPS 0.1 ug/mL) | IRF reporter ([2]; agonist: MPLA […]) | viability score [3]
1 | COc1ccc2c(c1O)-c1c(OC)c(OC)cc3c1C(C2)N(C)CC3 (stereo not given) | 0.618 ± 0.051 | 0.905 ± 0.088 | 1.1 ± 0.1 | 0.903 ± 0.046 | 1.29 ± 0.14 | 1.45 ± 0.17 | 1.04 (active)
2 | Cc1ccc(-c2nn(-c3ccccc3)cc2C=C2C(=O)NC(=S)NC2=O)o1 | 1.03 ± 0.3 | 1.01 ± 0.11 | 0.898 ± 0.071 | 0.968 ± 0.057 | 1.27 ± 0.2 | 1.25 ± 0.13 | 1 (active)
3 | O=C(O)CC[N+](=O)[O-] | 0.87 ± 0.22 | 0.979 ± 0.066 | 0.974 ± 0.063 | 0.912 ± 0.086 | 0.96 ± 0.23 | 0.933 ± 0.12 | 1 (active)
4 | CC(C)(C)NCC(O)c1cc(Cl)c(N)c(Cl)c1 (stereo not given) [Prestw-345] | 1.89 ± 0.13 | 0.945 ± 0.072 | 1.29 ± 0.044 | 1.03 ± 0.04 | 0.886 ± 0.06 | 0.933 ± 0.09 | 0.988 (active)
5 | COc1cc2c(c(OC)c1OC)-c1ccc(OC)c(=O)cc1C(NC(C)=O)CC2 (stereo not given) | 2.37 ± 0.14 | 1.47 ± 0.092 | 2.59 ± 0.15 | 0.0948 ± 0.0032 | 1.87 ± 0.21 | 2.02 ± 0.27 | 0.673 (inactive)
6 | C=C(C)C1Cc2c(ccc3c2OC2COc4cc(OC)c(OC)cc4C2C3=O)O1 (stereo not given) | 1.6 ± 0.13 | 1.02 ± 0.1 | 1.75 ± 0.18 | 0.515 ± 0.028 | 1.64 ± 0.27 | 2.07 ± 0.4 | 0.924 (active)
7 | CC(=O)Nc1ccc(C(=O)NCC#CCN(C)C)cc1 | 0.899 ± 0.04 | 0.879 ± 0.083 | 1.07 ± 0.058 | 1.04 ± 0.057 | 1.17 ± 0.29 | 1.3 ± 0.45 | 1 (active)
8 | O=C(NCCN1CCOCC1)c1ccc(Cl)nc1 | 0.917 ± 0.17 | 1.15 ± 0.13 | 0.995 ± 0.1 | 0.987 ± 0.026 | 1.12 ± 0.21 | 1.09 ± 0.13 | 0.972 (active)
9 | O=C1CCC(=O)N1C1CC2CCC(C1)N2C(=O)Cc1cccc2ccccc12 (stereo not given) | 0.977 ± 0.049 | 1.12 ± 0.099 | 0.913 ± 0.11 | 1.08 ± 0.066 | 1.25 ± 0.076 | 1.16 ± 0.21 | 1.01 (active)
10 | Cc1cc(C(C#N)c2ccc(Cl)cc2)c(Cl)cc1NC(=O)c1cc(I)cc(I)c1O (stereo not given) | 0.812 ± 0.14 | 0.999 ± 0.15 | 0.834 ± 0.055 | 0.731 ± 0.058 | 1.3 ± 0.11 | 1.02 ± 0.085 | 0.389 (inactive)
